Data taken from PubChem BioAssay (Tox21).
Inconclusive results are not listed. Calls of active or inactive are those of the source. The call rests on the fitted dose curve; in most records, active means well fitted curve in the direction sought with a large enough effect in the repeat runs; inconclusive means weak or mixed curves; inactive means no such curve, though single readings can be large; an effect the other way counts as inactive or inconclusive.

Experiments:
[1] = Caspase-3/7 induction in CHO-K1 cells by small molecules, qHTS assay (AID 1346980); further: nearly all actives have a fitted effect of over 15% in size
Procedure, shortened: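 Luminescent Caspase-Glo 3/7 read (30min, room temperature) quantified apoptosis induction. Cells were wild-type CHO-K1, treated with compound for 17hr at 37 C and 5% CO2.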

[2] = Caspase-3/7 induction in HepG2 cells by small molecules, qHTS cell viability counter screen (AID 1346981); further: series mostly up to about 92 µM; nearly all actives have a fitted effect of over 30% in size
Procedure, shortened: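 Viability determined by CellTiter-Fluor fluorescence in HepG2 wells also used for the luminescent Caspase-Glo 3/7 read. Compounds were present for 16 hr at 37 C, 5% CO2 before reagent addition.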

[3] = biological target: Nuclear receptor subfamily 1 group I member 2 (Homo sapiens) (UniProt O75469); test: Human pregnane X receptor (PXR) small molecule agonists, qHTS assay (AID 1346982); further: nearly all actives have a fitted effect of over 35% in size; further: potency means the concentration at half of the fitted maximal effect
Nuclear receptor subfamily 1 group I member 2 (Homo sapiens), sequence (O75469 whole entry, looked up): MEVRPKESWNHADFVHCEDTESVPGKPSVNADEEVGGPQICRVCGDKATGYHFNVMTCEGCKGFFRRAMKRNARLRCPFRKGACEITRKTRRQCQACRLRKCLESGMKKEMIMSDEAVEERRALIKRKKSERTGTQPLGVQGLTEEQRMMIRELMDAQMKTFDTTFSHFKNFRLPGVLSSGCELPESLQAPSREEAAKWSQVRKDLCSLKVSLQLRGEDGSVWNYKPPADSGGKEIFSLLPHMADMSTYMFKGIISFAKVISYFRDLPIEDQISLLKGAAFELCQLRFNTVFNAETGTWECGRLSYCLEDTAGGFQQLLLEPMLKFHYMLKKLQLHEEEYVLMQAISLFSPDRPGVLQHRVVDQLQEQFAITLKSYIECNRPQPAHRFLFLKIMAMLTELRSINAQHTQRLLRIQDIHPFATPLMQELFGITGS
Procedure, shortened: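 Compound-induced hPXR transactivation of a CYP3A4 luciferase reporter was scored in HepG2 PXR-Luc cells over 24 hr at 37 C, 5% CO2, by luminescence.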

[4] = biological target: Cytochrome P450 2D6 (Homo sapiens) (UniProt P10635); test: Cytochrome P450 Family 2 Subfamily D Member 6 (CYP2D6) small molecule antagonists: luciferase reporter qHTS assay (AID 1671196); further: nearly all actives have a fitted effect of over 50% in size; further: potency means the concentration at half of the fitted maximal effect
Cytochrome P450 2D6 (Homo sapiens), sequence (P10635 whole entry, looked up): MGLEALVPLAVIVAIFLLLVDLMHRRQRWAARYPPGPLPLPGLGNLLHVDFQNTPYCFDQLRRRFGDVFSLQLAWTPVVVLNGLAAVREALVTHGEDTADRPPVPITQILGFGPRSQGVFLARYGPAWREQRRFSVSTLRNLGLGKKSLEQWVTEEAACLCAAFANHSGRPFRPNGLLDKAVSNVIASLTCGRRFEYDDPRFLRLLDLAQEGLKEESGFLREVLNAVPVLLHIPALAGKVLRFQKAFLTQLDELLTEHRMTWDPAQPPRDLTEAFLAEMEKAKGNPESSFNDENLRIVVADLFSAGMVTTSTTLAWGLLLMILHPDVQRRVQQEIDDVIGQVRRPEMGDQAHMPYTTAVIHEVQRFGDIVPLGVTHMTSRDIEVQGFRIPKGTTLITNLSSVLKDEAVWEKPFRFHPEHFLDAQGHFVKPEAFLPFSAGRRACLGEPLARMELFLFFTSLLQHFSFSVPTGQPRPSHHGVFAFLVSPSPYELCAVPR
Procedure, shortened: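 Each well received CYP2D6 with its proluciferin substrate and chemical, sat 10 min, then got NADPH regeneration solution for 1 h at room temperature. Luminescence in RLU served as the activity measure.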

[5] = biological target: Cytochrome P450 2C19 (Homo sapiens) (UniProt P33261); test: Cytochrome P450 Family 2 Subfamily C Member 19 (CYP2C19) small molecule antagonists: luciferase reporter qHTS assay (AID 1671197); further: nearly all actives have a fitted effect of over 65% in size; further: potency means the concentration at half of the fitted maximal effect
Cytochrome P450 2C19 (Homo sapiens), sequence (P33261 whole entry, looked up): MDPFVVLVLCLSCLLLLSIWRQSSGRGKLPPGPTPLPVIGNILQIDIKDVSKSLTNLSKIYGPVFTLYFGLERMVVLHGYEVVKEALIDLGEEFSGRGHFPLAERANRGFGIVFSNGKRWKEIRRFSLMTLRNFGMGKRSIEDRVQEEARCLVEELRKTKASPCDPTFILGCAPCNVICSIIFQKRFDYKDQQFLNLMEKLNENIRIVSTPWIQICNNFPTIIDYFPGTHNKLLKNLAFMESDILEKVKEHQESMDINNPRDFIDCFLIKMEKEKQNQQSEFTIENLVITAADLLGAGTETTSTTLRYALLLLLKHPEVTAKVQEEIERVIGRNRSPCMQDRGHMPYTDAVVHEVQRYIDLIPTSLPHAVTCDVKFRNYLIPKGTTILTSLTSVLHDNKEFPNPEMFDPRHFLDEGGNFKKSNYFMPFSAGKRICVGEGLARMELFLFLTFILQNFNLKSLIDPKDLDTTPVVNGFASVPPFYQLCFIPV
Procedure, shortened: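 Relative luminescence units recorded 20 min after the detection reagent stopped a 1 h, 37C CYP2C19 reaction on proluciferin substrate, which was started by NADPH regeneration following 10 min room-temperature compound preincubation; ketoconazole positive control.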

[6] = biological target: Cytochrome P450 2C9 (Homo sapiens) (UniProt P11712); test: Cytochrome P450 Family 2 Subfamily C Member 9 (CYP2C9) small molecule antagonists: luciferase reporter qHTS assay (AID 1671198); further: nearly all actives have a fitted effect of over 50% in size; further: potency means the concentration at half of the fitted maximal effect
Cytochrome P450 2C9 (Homo sapiens), sequence (P11712 whole entry, looked up): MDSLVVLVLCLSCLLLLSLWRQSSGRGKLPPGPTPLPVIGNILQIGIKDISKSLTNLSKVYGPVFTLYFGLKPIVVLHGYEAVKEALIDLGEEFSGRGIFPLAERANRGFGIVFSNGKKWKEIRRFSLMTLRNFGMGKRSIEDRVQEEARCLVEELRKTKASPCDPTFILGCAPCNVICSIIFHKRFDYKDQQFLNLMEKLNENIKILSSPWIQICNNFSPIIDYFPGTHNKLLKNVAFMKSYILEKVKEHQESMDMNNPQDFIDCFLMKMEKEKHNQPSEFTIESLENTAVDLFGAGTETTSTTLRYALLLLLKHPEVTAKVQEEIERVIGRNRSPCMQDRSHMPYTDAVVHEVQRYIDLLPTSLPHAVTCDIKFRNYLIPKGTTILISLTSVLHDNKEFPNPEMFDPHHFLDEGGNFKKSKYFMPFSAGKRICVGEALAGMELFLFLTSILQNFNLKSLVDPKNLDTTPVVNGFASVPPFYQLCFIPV
Procedure, shortened: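 Enzyme-substrate mix preincubated with compound 10 min at room temperature; reaction started with NADPH regeneration solution, 1 h 37C. Luminescent luciferin product read after 20 min detection reagent.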

[7] = biological target: Cytochrome P450 1A2 (Homo sapiens) (UniProt P05177); test: Cytochrome P450 Family 1 Subfamily A Member 2 (CYP1A2) small molecule antagonists: luciferase reporter qHTS assay (AID 1671199); further: nearly all actives have a fitted effect of over 50% in size; further: potency means the concentration at half of the fitted maximal effect
Cytochrome P450 1A2 (Homo sapiens), sequence (P05177 whole entry, looked up): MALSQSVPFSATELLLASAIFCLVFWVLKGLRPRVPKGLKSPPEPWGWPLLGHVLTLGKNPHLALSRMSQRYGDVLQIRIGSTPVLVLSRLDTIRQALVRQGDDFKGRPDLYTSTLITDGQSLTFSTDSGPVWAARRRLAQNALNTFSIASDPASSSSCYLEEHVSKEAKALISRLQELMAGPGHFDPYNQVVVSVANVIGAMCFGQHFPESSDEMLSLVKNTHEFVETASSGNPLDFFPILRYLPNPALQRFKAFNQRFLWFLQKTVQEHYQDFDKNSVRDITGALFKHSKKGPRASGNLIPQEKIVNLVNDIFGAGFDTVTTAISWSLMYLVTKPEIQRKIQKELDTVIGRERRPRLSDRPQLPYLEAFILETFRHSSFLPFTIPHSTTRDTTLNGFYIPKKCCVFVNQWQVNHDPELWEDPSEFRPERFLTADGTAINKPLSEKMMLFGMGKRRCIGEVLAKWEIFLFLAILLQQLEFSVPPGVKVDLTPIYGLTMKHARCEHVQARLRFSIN
Procedure, shortened: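 Enzymatic CYP1A2 assay, human, luminescent: 10 min compound–enzyme–substrate preincubation, 1 h NADPH-dependent turnover, 20 min detection step, room temperature throughout. Reduced light indicates lower CYP1A2 activity.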

[8] = biological target: Voltage-gated inwardly rectifying potassium channel KCNH2 (Homo sapiens) (UniProt Q12809); test: Human Ether-a-go-go-Related Gene (hERG) channel small molecule antagonists: fluorescence cell-based qHTS assay (AID 1671200); further: nearly all actives have a fitted effect of over 50% in size; further: potency means the concentration at half of the fitted maximal effect
Voltage-gated inwardly rectifying potassium channel KCNH2 (Homo sapiens), sequence (Q12809 whole entry, looked up): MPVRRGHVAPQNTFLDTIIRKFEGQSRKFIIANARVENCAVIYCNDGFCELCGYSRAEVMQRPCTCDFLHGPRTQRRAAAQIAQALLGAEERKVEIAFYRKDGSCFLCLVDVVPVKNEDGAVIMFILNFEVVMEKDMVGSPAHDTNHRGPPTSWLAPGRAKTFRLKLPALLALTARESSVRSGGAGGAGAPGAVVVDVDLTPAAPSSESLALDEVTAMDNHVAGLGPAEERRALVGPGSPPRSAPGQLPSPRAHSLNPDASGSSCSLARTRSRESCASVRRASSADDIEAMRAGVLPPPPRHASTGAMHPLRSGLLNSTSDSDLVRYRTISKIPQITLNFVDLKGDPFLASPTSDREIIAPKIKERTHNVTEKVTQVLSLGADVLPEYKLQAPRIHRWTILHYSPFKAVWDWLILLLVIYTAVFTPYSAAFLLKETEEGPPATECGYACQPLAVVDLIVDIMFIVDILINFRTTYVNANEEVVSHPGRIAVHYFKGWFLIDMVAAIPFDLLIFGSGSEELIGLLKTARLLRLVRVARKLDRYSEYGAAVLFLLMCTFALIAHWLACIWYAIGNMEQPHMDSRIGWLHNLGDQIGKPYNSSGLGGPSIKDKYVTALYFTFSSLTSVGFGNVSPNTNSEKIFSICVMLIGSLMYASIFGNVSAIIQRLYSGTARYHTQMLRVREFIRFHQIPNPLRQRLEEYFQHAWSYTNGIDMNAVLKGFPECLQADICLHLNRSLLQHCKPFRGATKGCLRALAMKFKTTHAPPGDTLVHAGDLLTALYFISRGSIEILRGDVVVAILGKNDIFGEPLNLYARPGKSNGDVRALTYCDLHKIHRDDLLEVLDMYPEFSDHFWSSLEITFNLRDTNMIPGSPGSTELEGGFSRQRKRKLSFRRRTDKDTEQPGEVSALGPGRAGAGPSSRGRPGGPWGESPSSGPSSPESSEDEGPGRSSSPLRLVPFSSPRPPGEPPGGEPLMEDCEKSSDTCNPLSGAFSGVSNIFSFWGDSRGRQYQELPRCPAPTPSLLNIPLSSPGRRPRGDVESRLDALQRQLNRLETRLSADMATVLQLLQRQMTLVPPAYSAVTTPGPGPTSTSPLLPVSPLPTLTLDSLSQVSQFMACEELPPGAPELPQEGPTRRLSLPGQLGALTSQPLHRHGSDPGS
Procedure, shortened: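 Fluorescence at 540 nm emission (480 nm excitation) was recorded kinetically for 2 min at 1-second intervals once the thallium-containing stimulus reached cells previously loaded with FluxOR II dye.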

[9] = biological target: Cytochrome P450 3A4 (Homo sapiens) (UniProt P08684); test: Cytochrome P450 Family 3 Subfamily A Member 4 (CYP3A4) small molecule antagonists: luciferase reporter qHTS assay (AID 1671201); further: nearly all actives have a fitted effect of over 50% in size; further: potency means the concentration at half of the fitted maximal effect
Cytochrome P450 3A4 (Homo sapiens), sequence (P08684 whole entry, looked up): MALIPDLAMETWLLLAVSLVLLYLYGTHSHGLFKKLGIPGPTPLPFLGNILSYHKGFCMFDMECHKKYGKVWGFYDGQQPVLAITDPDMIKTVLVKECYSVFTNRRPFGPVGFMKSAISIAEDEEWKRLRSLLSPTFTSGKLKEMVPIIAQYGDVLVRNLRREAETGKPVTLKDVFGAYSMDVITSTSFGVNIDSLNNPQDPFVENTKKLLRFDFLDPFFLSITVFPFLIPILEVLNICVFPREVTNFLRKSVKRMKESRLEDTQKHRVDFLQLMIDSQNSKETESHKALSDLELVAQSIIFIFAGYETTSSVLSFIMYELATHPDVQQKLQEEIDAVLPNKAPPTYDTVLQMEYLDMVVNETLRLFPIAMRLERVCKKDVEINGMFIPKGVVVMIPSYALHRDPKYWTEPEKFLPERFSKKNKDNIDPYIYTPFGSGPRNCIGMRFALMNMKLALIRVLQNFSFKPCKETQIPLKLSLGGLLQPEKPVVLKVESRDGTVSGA
Procedure, shortened: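 qHTS, 1536-well. CYP3A4 + proluciferin substrate, cpd 10 min RT → NADPH regen 1 h RT → detection reagent 20 min → luminescence (RLU). Ketoconazole positive control.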

[10] = biological target: Nuclear receptor subfamily 1 group I member 2 (Rattus norvegicus) (UniProt Q9R1A7); test: Rat pregnane X receptor (rPXR) activation by small molecules, qHTS assay (AID 1346983); settings: rPXR luciferase reporter cells, One-Glo luminescence, 24 h; max activation: hits give high values; further: nearly all actives have a fitted effect of over 20% in size
Nuclear receptor subfamily 1 group I member 2 (Rattus norvegicus), sequence (Q9R1A7 whole entry, looked up): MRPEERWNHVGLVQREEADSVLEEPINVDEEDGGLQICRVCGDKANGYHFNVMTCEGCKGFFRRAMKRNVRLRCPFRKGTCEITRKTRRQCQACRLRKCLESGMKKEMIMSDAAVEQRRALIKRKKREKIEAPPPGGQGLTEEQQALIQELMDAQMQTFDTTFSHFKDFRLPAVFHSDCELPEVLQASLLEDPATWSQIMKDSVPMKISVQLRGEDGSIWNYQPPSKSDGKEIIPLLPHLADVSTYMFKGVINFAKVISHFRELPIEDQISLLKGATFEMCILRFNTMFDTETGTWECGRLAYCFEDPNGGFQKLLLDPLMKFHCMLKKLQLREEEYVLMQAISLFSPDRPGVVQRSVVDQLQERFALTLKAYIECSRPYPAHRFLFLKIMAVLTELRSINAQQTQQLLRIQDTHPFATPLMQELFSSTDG
Procedure, shortened: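 Luminescent readout (One-Glo luciferase, 30 min room temperature) followed 24 hr compound treatment at 37 C of rPXR cells plated 2,000 per well and preincubated 5hr; qHTS format with compounds delivered in DMSO.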

[11] = biological target: Nuclear receptor subfamily 1 group I member 2 (Homo sapiens) (UniProt O75469); test: CYP3A4 induction through human pregnane X receptor (PXR) by small molecules, qHTS assay (AID 1346984); further: nearly all actives have a fitted effect of over 40% in size; further: potency means the concentration at half of the fitted maximal effect
Procedure, shortened: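 Readings come from a luciferase reporter: DPX-2 cells, which are HepG2 cotransfected with PXR and a CYP3A4-promoter construct, were exposed to test compounds for 24 h at 37C before One-Glo detection.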

[12] = biological target: Nuclear receptor subfamily 1 group I member 2 (Homo sapiens) (UniProt O75469); test: Human pregnane X receptor (PXR) activation by small molecules, qHTS assay (AID 1346985); further: nearly all actives have a fitted effect of over 40% in size
Procedure, shortened: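 DPX-2 cells (HepG2 co-transfected with a PXR response element and a CYP3A4-promoter luciferase construct) were seeded at 2,000 per well, rested 5 hr at 37C, then exposed to DMSO-dissolved compounds for 24 hr. Activation was read as luciferase luminescence.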
On the % scale 0 is the no-effect control and ±100 the full control effect.

CCO[Si](CCCSSSSCCC[Si](OCC)(OCC)OCC)(OCC)OCC
inactive: Potency [1] | Potency [2] | Potency [3] | Potency [8]
active: Potency [4] 35.6 µM | Potency [5] 5.03 µM | Potency [6] 12.6 µM | Potency [7] 71.1 µM | Potency [9] 2.83 µM

CCc1ccc(O)c(C(C)(C)C)c1
inactive: Potency [1] | Potency [2] | Potency [3] | Potency [4] | Potency [9]
active: Potency [5] 17.8 µM | Potency [6] 31.7 µM | Potency [7] 35.6 µM

CC(C)c1cccc(C(C)C)c1N1C(=O)c2ccc(O)cc2C1=O
active: Potency [3] 27.3 µM | Potency [5] 39.9 µM | Potency [6] 12.6 µM
inactive: Potency [1] | Potency [7] | Potency [8]

CC1CCCCN1CCCOC(=O)c1ccc(OC2CCCCC2)cc1 (configuration not stated)
inactive: Potency [1] | Potency [2] | Potency [5] | Potency [6] | Potency [7] | Potency [9]
active: Potency [4] 15.5 µM | Potency [8] 2.68 µM

CCc1c(C(=O)O)c(=O)cnn1-c1ccc(Cl)cc1
inactive: Potency [1] | Potency [2] | Potency [3] | Potency [4] | Potency [5] | Potency [6] | Potency [7] | Potency [8] | Potency [9]

S=P(N1CC1)(N1CC1)N1CC1
active: Potency [4] 48.6 µM | Potency [5] 9.42 µM | Potency [6] 19.3 µM | Potency [7] 57.7 µM
inactive: Potency [1] | Potency [2] | max activation [10] -4.01% | Potency [11] | Potency [12] | Potency [8]

Cc1occc1SSc1ccoc1C
active: Potency [6] 56.4 µM
inactive: Potency [1] | Potency [2] | Potency [4] | Potency [5]

Cc1c(C)n(Cc2ccccc2)c2ccc(C(=O)OCCN(C)C)cc12
inactive: Potency [1] | max activation [10] 1.71%
active: Potency [3] 7.5 µM | Potency [11] 3.98 µM | Potency [5] 15.5 µM | Potency [6] 15.5 µM | Potency [7] 10.2 µM | Potency [8] 10.7 µM

Oc1ccc(-c2ccc(O)cc2)cc1
inactive: Potency [1] | Potency [5] | Potency [6] | Potency [8]
active: Potency [3] 48.9 µM | Potency [7] 28.4 µM

CCCCNc1c(C(=O)OCC)c(C)nc2c1cnn2CC
inactive: Potency [1] | Potency [2] | Potency [8]
active: Potency [3] 29.8 µM | Potency [6] 27.5 µM | Potency [7] 2.75 µM

Cc1ccc(CCn2c3c(c4cc(Cl)ccc42)CN(C)CC3)cn1
inactive: Potency [1] | Potency [6]
active: Potency [3] 33.5 µM | Potency [5] 17.4 µM | Potency [8] 12 µM

CCN(CC)CCOC(=O)C1(C2CCCCC2)CCCCC1
inactive: Potency [5] | Potency [6]
active: Potency [3] 8.41 µM

CC(C)OC(=O)c1cc(C(=O)OC(C)C)cc([N+](=O)[O-])c1
active: Potency [3] 19.8 µM | Potency [4] 6.87 µM | Potency [5] 0.0816 µM | Potency [6] 0.84 µM | Potency [7] 2.33 µM
inactive: Potency [1] | Potency [9]

CN(C)CCOC(c1ccccc1)c1ccccc1 (tested in a mixture with another compound)
inactive: Potency [1]
active: Potency [3] 61.6 µM

CCC(C)(C)c1cc(O)c(C(C)(C)CC)cc1O
active: Potency [3] 30.6 µM | Potency [5] 31.7 µM | Potency [6] 63.3 µM
inactive: Potency [1] | Potency [4] | Potency [7] | Potency [8] | Potency [9]

CCCCCCC(C)Nc1ccc(Nc2ccccc2)cc1 (configuration not stated)
inactive: Potency [1]
active: Potency [3] 21.7 µM | Potency [4] 28.3 µM | Potency [5] 5.03 µM | Potency [6] 7.1 µM | Potency [7] 22.4 µM | Potency [9] 35.6 µM
